Measured values: PubChem BioAssay AID1456 (Vanderbilt High Throughput Screening Facility, 2008)
Screen size: about 190,000 compounds; about 4,100 (2.2%) were called active. The full list was thinned out, with actives kept by preference. A number with no mark means an inactive call.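 How the source made its calls: active means thallium flux slope and its plate-corrected score both differing from the plate sample mean at a set confidence after two filtering rounds, in either direction; inactive means the rest.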

target: Solute carrier family 12 member 5 (Homo sapiens) (UniProt Q9H2X9); assay: KCC2 cotransporter modulators, thallium flux, primary screen, cell-based, HEK293 KCC2, FluoZin-2 fluorescence, MLSMR (AID 1456); details: KCC2 cells, thallium flux FluoZin-2 fluorescence; at 10 µM;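 further: slope of fluorescence scaled to starting intensity during 10 to 20 s after thallium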
Sequence (Q9H2X9 whole entry, looked up): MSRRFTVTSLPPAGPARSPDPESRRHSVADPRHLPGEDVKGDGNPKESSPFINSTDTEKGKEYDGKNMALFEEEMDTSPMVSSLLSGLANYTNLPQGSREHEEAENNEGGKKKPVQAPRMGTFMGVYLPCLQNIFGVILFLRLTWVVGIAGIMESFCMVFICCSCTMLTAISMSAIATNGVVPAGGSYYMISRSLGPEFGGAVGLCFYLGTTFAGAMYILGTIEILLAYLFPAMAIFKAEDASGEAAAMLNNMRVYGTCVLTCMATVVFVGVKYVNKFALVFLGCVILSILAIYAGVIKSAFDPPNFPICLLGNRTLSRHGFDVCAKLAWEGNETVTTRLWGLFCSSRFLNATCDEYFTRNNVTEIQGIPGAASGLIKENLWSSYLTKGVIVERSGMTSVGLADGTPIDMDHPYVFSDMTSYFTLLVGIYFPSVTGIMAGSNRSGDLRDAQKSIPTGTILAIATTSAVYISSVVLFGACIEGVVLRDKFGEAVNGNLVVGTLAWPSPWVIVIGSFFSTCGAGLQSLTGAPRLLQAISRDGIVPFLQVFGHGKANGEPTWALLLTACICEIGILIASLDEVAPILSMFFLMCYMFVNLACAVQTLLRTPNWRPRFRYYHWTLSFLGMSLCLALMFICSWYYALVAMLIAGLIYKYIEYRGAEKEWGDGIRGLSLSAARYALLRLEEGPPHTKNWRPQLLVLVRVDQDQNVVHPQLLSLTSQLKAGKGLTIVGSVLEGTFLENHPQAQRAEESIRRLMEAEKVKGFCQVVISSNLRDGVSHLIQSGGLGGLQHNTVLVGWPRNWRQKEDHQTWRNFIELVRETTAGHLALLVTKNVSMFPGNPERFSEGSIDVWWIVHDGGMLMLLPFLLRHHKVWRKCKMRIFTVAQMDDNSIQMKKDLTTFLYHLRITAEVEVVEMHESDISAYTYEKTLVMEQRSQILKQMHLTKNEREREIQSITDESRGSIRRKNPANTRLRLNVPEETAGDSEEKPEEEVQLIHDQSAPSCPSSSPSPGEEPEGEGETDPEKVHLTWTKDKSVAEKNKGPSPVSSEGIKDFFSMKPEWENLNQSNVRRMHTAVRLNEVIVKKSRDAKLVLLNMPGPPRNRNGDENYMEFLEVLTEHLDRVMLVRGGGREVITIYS

| SMILES | B-score of Tl+ flux slope (higher = more flux/activation; lower = inhibition) |
| --- | --- |
| S=C(Nc1cccc(Cl)c1)Nc1ccc2cn[nH]c2c1 | -0.0612 |
| Cn1nnc(NC(=S)NC(=O)c2ccccc2)n1 | 0.462 |
| O=C(c1cc(-c2ccc(O)cc2)on1)N1CCCc2ccccc21 | -2.96 (active) |
| COC(=O)c1sccc1NC(=O)CSc1ccccc1NS(=O)(=O)c1cc(Cl)ccc1Cl | 18.4 (active) |
| O=C(CSc1ccc(-c2ccco2)nn1)NCc1ccc2c(c1)OCO2 | -0.85 |
| CCOC(=O)c1cc2cc(-c3c(C(=O)OCC)oc4cc(O)cc(O)c4c3=O)ccc2o1 | -1.36 |
| CC(C)OP(=O)(OC(C)C)C(Nc1ccccc1)c1cccc([N+](=O)[O-])c1 (stereo unspecified) | -1.5 |
| S=C(NN=C1CCN(Cc2ccccc2)CC1)NC1CCCCC1 | -3.5 (active) |
| COc1ccc(OCC(=O)N2CCN(C(=O)COc3ccccc3)CC2)cc1 | -0.137 |
| O=c1[nH]c2ccccc2s1 | 10.2 (active) |
| COc1cc(NC(=O)c2ccc(CNc3c(N4CCCC4)c(=O)c3=O)cc2)cc(OC)c1OC | 0.127 |
| C/C(=N/NC(=O)CC(=O)N/N=C(\C)c1ccc([N+](=O)[O-])cc1)c1ccc([N+](=O)[O-])cc1 | -0.738 |
| O=C(c1cc(COc2c(F)cccc2F)on1)N1CCSCC1 | -0.926 |
| Cc1ccc(C)c2c1cc(C)c1nnc(SCC(=O)Nc3cccc(C(=O)O)c3)n12 | 4.23 |
| COc1cccc2sc(Nc3nc(C)c(C(C)=O)s3)nc12 | 16.2 (active) |
| CN(c1ccccc1)S(=O)(=O)c1ccc(Cl)c(C(=O)OCC(=O)NCc2ccco2)c1 | -3.28 |
| O=C(COC(=O)c1ccccc1C(=O)c1ccccc1)c1ccco1 | -0.42 |
| S=c1[nH]nc(-c2ccccc2)n1/N=C/c1c[nH]c2ccccc12 | 0.491 |
| Nn1c(SCc2ccccc2)nnc1C1CCCCC1 | 0.0386 |
| O=C(Oc1c(-c2ccco2)oc2ccccc2c1=O)c1cccnc1 | 40.4 (active) |
| Cc1[nH]n(-c2ccc(Cl)cc2)c(=O)c1/C=N/n1c(C)nc2ccccc2c1=O | 1.71 |

| SMILES | B-score of Tl+ flux slope (higher = more flux/activation; lower = inhibition) |
| --- | --- |
| COc1ccccc1/C=C/C=N/n1c(-c2ccc(Cl)cc2Cl)n[nH]c1=S | 11.5 (active) |
| CC(C)CNC(=S)NC(=O)c1ccc(Cl)cc1 | 33 (active) |
| COc1cc2[nH]c(=S)n(Cc3ccc(F)cc3)c(=O)c2cc1OC | 0.913 |
| Cc1ccc(NC(=S)NC(=O)c2ccc(-c3ccccc3)cc2)c(C)c1 | 1.26 |
| CN1CCC(=NNC(=O)CN(c2cccc(Cl)c2)S(C)(=O)=O)CC1 | 0.643 |
| Cn1nc(C(F)(F)F)cc1C(=O)O | 1.56 |
| CC(C)(C)Cc1nnc(NC(=O)c2cc(-c3ccccc3)nc3ccccc23)s1 | 0.0714 |
| CCOC(=O)c1cccnc1NC(=O)c1ccncc1 | 0.477 |
| O=C(CCc1n[nH]c(=O)[nH]c1=O)N/N=C/c1ccc(Br)o1 | 0.0262 |
| Nc1ncc(-c2cc3ccccc3oc2=O)s1 | -0.488 |
| COC(=O)c1c(C)oc(C)c1S(=O)(=O)NCc1ccc(Cl)cc1 | -0.208 |
| CCn1c(-c2ccncc2)n[nH]c1=S | -0.798 |
| CC(C)CCNC(=O)C1CCC(CNc2c(N3CCC(C)CC3)c(=O)c2=O)CC1 (stereo unspecified) | 0.284 |
| CCOc1cccc(/C=N/NC(=S)NCCN2CCOCC2)c1O | -0.223 |
| COc1ccccc1-n1cn[nH]c1=S | 0.0347 |
| O=C(NNc1ccccc1Cl)C(O)(c1cccc(C(F)(F)F)c1)c1cccc(C(F)(F)F)c1 | 14.9 (active) |
| NC(=O)N1CCc2ccccc21 | 0.799 |
| Cc1sc2ncnc(Sc3nc4ccccc4s3)c2c1C | 2.96 (active) |
| Cc1cccc(NC(=O)c2ccc([N+](=O)[O-])o2)c1 | -0.0536 |
| Cc1cc(OCCCN2CCN(Cc3ccccc3)CC2)ccc1[N+](=O)[O-] | -0.489 |
| CCn1c(CSCc2c(Cl)cccc2Cl)n[nH]c1=S | -0.136 |

| SMILES | B-score of Tl+ flux slope (higher = more flux/activation; lower = inhibition) |
| --- | --- |
| O=C(O)c1ccc(/C=N/Nc2nc(N3CCCCC3)nc(N3CCCCC3)n2)cc1 | -1.4 |
| CCOC(=O)C1CCN(C(=O)Nc2cccc(OC)c2)CC1 | 0.26 |
| Cc1ccc(OCC(=O)NNC(=S)NCc2ccccc2)cc1 | 9.51 (active) |
| O=C1/C(=C/c2ccc3c(c2)OCO3)CCC/C1=C\c1ccc2c(c1)OCO2 | 0.12 |
| c1nnc2c3c4c(sc3ncn12)CCC4 | -0.0315 |
| CC(CO)(CO)NC(=O)c1ccc(=O)[nH]n1 | -0.424 |
| COc1ccccc1N1CCN(C(=O)CSc2nnc(-c3ccoc3C)o2)CC1 | -1.44 |
| COc1ccc(C)cc1S(=O)(=O)NCCc1ccccc1 | 0.198 |
| O=C(NCCc1ccccc1)Oc1ccc(Cl)cc1 | -2.47 |
| O=C(CN(c1cccc(Cl)c1)S(=O)(=O)c1ccccc1)NN=C1CCCC1 | 3.73 (active) |
| O=C(Cn1nnc(N2CCCCC2)n1)c1ccc(Cl)c(Cl)c1 | -0.13 |
| C=CCNC(=S)N1CCc2[nH]c3ccccc3c2C1 | -0.783 |
| COc1cc(/C=N/n2c(C)n[nH]c2=S)ccc1OCc1ccccc1 | 0.899 |
| Cc1ccc(COc2ccc(C(=O)NN)cc2)cc1 | -0.198 |
| COc1cc(C(=O)Nc2nccs2)cc(OC)c1OC | 0.128 |
| CCN(CC)C(=O)CS(=O)CC(=O)Nc1cc(OCCOC)c(Cl)cc1Cl (stereo unspecified) | -0.00564 |
| Cc1ccc(NC(=O)Nc2cc(-c3ccccc3)nn2C)cc1Cl | 0.308 |
| N=c1oc2ccccc2cc1C(=O)N/N=C/c1ccccc1 | -3.75 (active) |
| CC1(C)C=C2[C@H]3CC[C@@H]4[C@@]5(C)CCC(=O)C(C)(C)[C@@H]5CC[C@@]4(C)[C@]3(C)CC[C@@]2(C(=O)O)CC1 | 5.9 (active) |
